The values below come from PubChem BioAssay (NCATS).

Results filed as inconclusive are left out. The source made the active and inactive calls. Unless noted, calls come from the whole dose curve; as a rule, active = well fitted curve in the direction sought with a large enough effect; inconclusive = small, poorly fitted or top-dose-only effect, or another doubt; inactive = no such curve, though single readings can be large; an effect the other way counts as inactive or inconclusive.

Assay [1] concerns the target Catechol O-methyltransferase (Homo sapiens) (UniProt P21964). Put plainly: Confirmatory Screen for Target Class Profiling of Small Molecule Inhibitors of Methyltransferases (AID 1745852; calls by dose curve; for activity change, negative = inhibition: % is set by controls: 0 for no effect and ±100 for the full control effect). The conditions noted are these: MTase-Glo luminescence, SAH detection, recombinant enzyme; measured here: COMT max response; stronger effect = lower value.
Assay [2] addresses Guanidinoacetate N-methyltransferase (Homo sapiens) (UniProt Q14353). Described as above. To be noted: MTase-Glo luminescence, SAH detection, recombinant enzyme; activity change, negative = inhibition: at 57.3 µM (top of the series).
Assay [3] addresses Nicotinamide N-methyltransferase (Homo sapiens) (UniProt P40261). The description is as above. The conditions noted are these: MTase-Glo luminescence, SAH detection, recombinant enzyme; measured here: NNMT max response; stronger effect = lower value.
Assay [4] deals with Phenylethanolamine N-methyltransferase (Homo sapiens) (UniProt P11086). The description is as above. To be noted: MTase-Glo luminescence, SAH detection, recombinant enzyme; measured here: PNMT max response; stronger effect = lower value.
The target in assay [5] is Metallo-beta-lactamase type 2 (Klebsiella pneumoniae) (UniProt C7C422). Put plainly: qHTS to identify inhibitors of the New Delhi Metallo-beta-lactamase (NDM): assay validation screen against the NCATS LOPAC Collection (AID 1794843).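 Note: nitrocefin turnover by NDM-1 measured as 485 nm absorbance at plateau; % is set by controls: 0 for no effect and ±100 for the full control effect.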 The essentials: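 NDM-1 at 2 nM final in 50 mM HEPES pH 7.0, 1 uM ZnSO4, 0.01% Tween20, preincubated with LOPAC compounds pinned in DMSO; 50 uM nitrocefin (stock) added. Hydrolysis read as absorbance at 485 nm in the plateau phase.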
(Quantitative high-throughput screening tests each substance at several concentrations.)

The target in assay [6] is Glutathione peroxidase 1 (Homo sapiens) (UniProt P07203). Put plainly: Primary qHTS Assay for Inhibitors of Recombinant Selenoprotein Glutathione Peroxidase 1 (GPX1) (AID 1845191). Note: nearly all actives have a fitted effect of over 65% in size. The procedure, abridged:
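GR-coupled assay: compounds preincubated 30 min at room temperature with GPX1, then reaction started with CHP; final 10 nM GPX1, 1 mM GSH, 0.5 mM CHP, 0.5 mM NADPH, 100 nM GR, 0.01% BSA, pH 7.5 Tris buffer. NADPH fluorescence (340/450 nm) read at 0 and 15 min.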

Assay [7] has as its target Phospholipid hydroperoxide glutathione peroxidase GPX4 (Homo sapiens) (UniProt P36969). Kind of assay: Primary qHTS Assay for Inhibitors of Recombinant Selenoprotein Glutathione Peroxidase 4 (GPX4) (AID 1845192). For activity change, negative = inhibition: % is set by controls: 0 for no effect and ±100 for the full control effect. Note: nearly all actives have a fitted effect of over 65% in size. The essentials: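 GR-coupled assay: recombinant GPX4 preincubated 30 min with compound at room temperature; final 200 nM GPX4, 1 mM GSH, 0.5 mM cumene hydroperoxide, 0.5 mM NADPH, 100 nM GR, 0.01% BSA, pH 7.5 Tris. NADPH fluorescence (340/450 nm) read at 0 and 15 min.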

The nature of assay [8]: Quantitative High-Throughput drug screen in 47 multiple myeloma cell lines against the NCATS MIPE library collection: FR4_PLB cell viability assay (AID 1918924; note: nearly all actives have a fitted effect of over 35% in size). The procedure, abridged:
(§1)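 Myeloma cell lines, 500 cells per well, exposed to MIPE 4.0 library compounds for 48 h at 37C, 5% CO2. Viability from ATP by CellTiter-Glo luminescence; normalised to DMSO (100%) and media-only (0%) wells.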

The nature of assay [9]: Quantitative High-Throughput drug screen in 47 multiple myeloma cell lines against the NCATS MIPE library collection: Delta47_JCRB cell viability assay (AID 1918925; note: nearly all actives have a fitted effect of over 45% in size). The essentials: (§2)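 qHTS of the MIPE 4.0 collection: 500 myeloma cells/well, 48 h drug exposure at 37C in 5% CO2, then CellTiter-Glo for 5 min at room temperature before luminescence reading.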
Assay [10] is described as follows: Quantitative High-Throughput drug screen in 47 multiple myeloma cell lines against the NCATS MIPE library collection: EJM_DSMZ cell viability assay (AID 1918926; note: nearly all actives have a fitted effect of over 30% in size). The procedure, abridged:
as §2

The nature of assay [11]: Quantitative High-Throughput drug screen in 47 multiple myeloma cell lines against the NCATS MIPE library collection: AMO1_DSMZ cell viability assay (AID 1918927; note: nearly all actives have a fitted effect of over 30% in size). The essentials: as §2
Assay [12] is described as follows: Quantitative High-Throughput drug screen in 47 multiple myeloma cell lines against the NCATS MIPE library collection: ARP1_JJKsccF8 cell viability assay (AID 1918928; note: nearly all actives have a fitted effect of over 40% in size). The essentials: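 Myeloma cells at 500 per well in 1536-well format treated with MIPE 4.0 library by pin transfer for 48 h at 37C, 5% CO2. Viability from ATP luminescence (CellTiter-Glo), normalized to DMSO (100%) and media-only (0%) wells.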

A short description of assay [13]: Quantitative High-Throughput drug screen in 47 multiple myeloma cell lines against the NCATS MIPE library collection: ARD_JJKsccE7 cell viability assay (AID 1918929). The essentials:
as §2

Assay [14] in a line: Quantitative High-Throughput drug screen in 47 multiple myeloma cell lines against the NCATS MIPE library collection: Karpas620_DSMZ cell viability assay (AID 1918959). Note: nearly all actives have a fitted effect of over 30% in size. The essentials:
as §1

For assay [15], the target named is Luciferin 4-monooxygenase (Photinus pyralis) (UniProt P08659). Put plainly: Primary firefly luciferase (FLuc) qHTS assay for identification of artifact compounds. (AID 1845220).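 For activity change, negative = inhibition: plate controls were DMSO vehicle for no effect and no enzyme for full effect.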 Note: nearly all actives have a fitted effect of over 60% in size. The conditions noted are these: outcome: dose series up to 54.1 µM unless noted. The essentials: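 Enzymatic FLuc inhibition assay: compounds pre-exposed to luciferin/ATP (10 uM each) for 15 min, then purified P. pyralis enzyme at 10 nM added. Read-out: luminescence at 5 min.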

Assay [16] has as its system Nanoluciferase (engineered Oplophorus gracilirostris luciferase). Kind of assay: Primary Nanoluciferase (NLuc) qHTS assay for identification of artifact compounds. (AID 1845222).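 Note: NLuc secreted into diluted conditioned medium of S16 cells; 0% = DMSO and -100% = no enzyme.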 The procedure, abridged:
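S16 cell supernatant NLuc, 1:55; cpds qHTS; 15 min RT dark; Nano-Glo substrate 1:100, 5 min; luminescence; Hill fit of % inhibition.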

Assay [17] in a line: Primary redox qHTS assay for identification of artifact compounds. (AID 1845223). The procedure, abridged:
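Amplex Red (25 uM) and HRP (250 mU/mL) in HBSS, with compounds for 15 min, then 250 uM DTT for 30 min, room temperature, dark. Fluorescence 525/598 nm read; normalized to DMSO and 10 uM DA3003; Hill fit.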

Catechol O-methyltransferase (Homo sapiens), sequence (P21964 whole entry, looked up): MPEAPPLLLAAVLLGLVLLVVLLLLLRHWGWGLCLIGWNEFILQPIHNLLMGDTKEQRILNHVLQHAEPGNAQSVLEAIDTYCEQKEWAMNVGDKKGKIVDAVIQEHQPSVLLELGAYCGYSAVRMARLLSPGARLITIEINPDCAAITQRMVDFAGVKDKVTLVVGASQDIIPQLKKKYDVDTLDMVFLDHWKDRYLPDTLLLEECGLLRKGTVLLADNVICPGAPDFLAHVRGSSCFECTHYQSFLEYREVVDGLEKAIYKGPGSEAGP
Glutathione peroxidase 1 (Homo sapiens), sequence (P07203 whole entry, looked up): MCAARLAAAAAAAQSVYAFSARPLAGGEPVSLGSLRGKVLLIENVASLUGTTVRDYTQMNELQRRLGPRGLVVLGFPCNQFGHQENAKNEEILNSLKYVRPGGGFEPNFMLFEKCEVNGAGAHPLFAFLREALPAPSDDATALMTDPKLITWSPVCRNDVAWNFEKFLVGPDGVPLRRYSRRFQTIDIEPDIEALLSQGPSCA
Nicotinamide N-methyltransferase (Homo sapiens), sequence (P40261 whole entry, looked up): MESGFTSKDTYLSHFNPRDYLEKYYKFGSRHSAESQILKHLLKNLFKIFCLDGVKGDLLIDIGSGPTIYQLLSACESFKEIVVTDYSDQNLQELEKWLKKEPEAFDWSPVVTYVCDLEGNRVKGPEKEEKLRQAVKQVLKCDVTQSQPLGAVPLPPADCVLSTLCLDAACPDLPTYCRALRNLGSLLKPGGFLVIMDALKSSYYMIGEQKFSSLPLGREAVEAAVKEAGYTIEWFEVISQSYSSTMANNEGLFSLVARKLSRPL
Metallo-beta-lactamase type 2 (Klebsiella pneumoniae), sequence (C7C422 whole entry, looked up): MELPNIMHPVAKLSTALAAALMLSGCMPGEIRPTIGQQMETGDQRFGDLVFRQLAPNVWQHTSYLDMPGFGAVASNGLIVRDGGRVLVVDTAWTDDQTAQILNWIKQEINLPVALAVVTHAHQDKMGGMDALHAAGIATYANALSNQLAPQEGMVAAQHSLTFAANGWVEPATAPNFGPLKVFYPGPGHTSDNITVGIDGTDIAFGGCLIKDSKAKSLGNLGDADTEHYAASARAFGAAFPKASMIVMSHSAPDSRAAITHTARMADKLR
Phospholipid hydroperoxide glutathione peroxidase GPX4 (Homo sapiens), sequence (P36969 whole entry, looked up): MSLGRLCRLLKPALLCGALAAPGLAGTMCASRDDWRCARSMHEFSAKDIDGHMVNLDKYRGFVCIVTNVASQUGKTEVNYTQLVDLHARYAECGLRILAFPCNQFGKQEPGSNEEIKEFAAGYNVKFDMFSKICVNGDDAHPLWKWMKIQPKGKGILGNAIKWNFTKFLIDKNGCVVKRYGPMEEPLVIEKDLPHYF
Phenylethanolamine N-methyltransferase (Homo sapiens), sequence (P11086 whole entry, looked up): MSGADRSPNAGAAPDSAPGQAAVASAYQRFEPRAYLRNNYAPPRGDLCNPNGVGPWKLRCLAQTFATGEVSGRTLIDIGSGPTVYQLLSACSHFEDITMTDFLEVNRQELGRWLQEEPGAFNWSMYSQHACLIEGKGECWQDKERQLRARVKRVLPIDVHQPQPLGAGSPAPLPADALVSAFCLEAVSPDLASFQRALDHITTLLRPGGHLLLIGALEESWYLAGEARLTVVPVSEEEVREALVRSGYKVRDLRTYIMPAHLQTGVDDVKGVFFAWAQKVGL

Regarding `NC1CCc2cc(O)c(O)cc2C1` (centres undefined), the values for the activity in assay [1], in assay [3] and in assay [4] were 149%, -14.5% and -22.8%, respectively. Besides, the activity change, negative = inhibition in [2] is 0.293%. In addition, the outcome in assay [5] was “inactive”. In addition, the Potency result in [6] and in [7] was “inactive” in each case.

As for `NC1CC1c1ccccc1` (centres undefined), the activity in assay [1] was 4.07%; in assay [3], -6.32%; in assay [4], -14.4%. In addition, the activity change, negative = inhibition in assay [2] was determined as 2.15%. For the same compound, the outcome in assay [5] was “inactive”. The Potency result in assay [6], in assay [7], in assay [8], in assay [9], in assay [10] and in assay [11] was “inactive” throughout. The Potency entry in [12], in assay [13] and in [14] was “inactive” throughout.

As for `c1ccc(C2(c3ccccc3)CC2C2=NCCN2)cc1` (centres undefined), in [5], the outcome is “inactive”. Further, the Potency entry in [6] and in assay [7] was “inactive” throughout.

Regarding `C[C@@H]1O[C@H](C[N+](C)(C)C)C[C@H]1O`, the outcome in assay [5] is “inactive”. In addition, the Potency result in assay [6] and in assay [7] was “inactive” in each case.

For `c1ccc2sc(C3(N4CCCCC4)CCCCC3)cc2c1`, the outcome in assay [5] is “inactive”. The Potency result in assay [6] and in assay [7] was “inactive” in each case.

As for `CNCCc1c[nH]c2ccc(O)cc12`, the activity was 2.02% in assay [1], -11.4% in [3] and 0.784% in assay [4]. In addition, the activity change, negative = inhibition in assay [2] is 1.54%. For the same compound, the Potency result in [6] and in assay [7] was “inactive” throughout.

In the case of `CCCCc1ccc(C(=O)O)nc1`, the outcome in assay [5] was “inactive”. For the same compound, the Potency entry in assay [6] and in assay [7] was “inactive” in each case.

For `CC(=O)NCCc1c[nH]c2ccccc12`, the outcome in assay [5], in [16] and in assay [17] was “inactive” in each case. The Potency result in assay [6] and in assay [7] was “inactive” each time. Besides, in assay [15], the outcome was “inactive [at 86.2 µM]”.

Regarding `C[N+](C)(C)CC(=O)O`, in [5], the outcome is “inactive”. Further, the Potency entry in [6] and in assay [7] was “inactive” each time.

Regarding `O=[N+]([O-])/N=C1\NCCN1Cc1ccc(Cl)nc1`, the Potency entry in [6] and in [7] was “inactive” throughout.

With `CCC(=O)O[C@@H]1C=C2CCC3C(CCC4(C)C3CC[C@@H]4OC(=O)CC)C2CC1` (some centres undefined), the Potency result in [6] and in [7] was “inactive” in each case.

Regarding `NC(=O)CN1CC(O)CC1=O` (centres undefined), the outcome in [5] was “inactive”. Also, the Potency entry in assay [6] and in assay [7] was “inactive” each time.

Turning to `CC(=O)[C@H]1CCC2C3CC[C@H]4C[C@H](O)CC[C@]4(C)C3CC[C@@]21C` (some centres undefined), the outcome in [5] is “inactive”. The Potency entry in assay [6] and in assay [7] was “inactive” in each case.

Take `O=C(O)Cc1cnc[nH]1`: the Potency entry in assay [6] and in assay [7] was “inactive” each time.

For the compound `O=[N+]([O-])c1ccc([As](=O)(O)O)cc1`, the Potency result in [6] and in assay [7] was “inactive” in each case.

As for `CC[C@@H](C(N)=O)N1CCCC1=O`, in assay [5], the outcome was “inactive”. Besides, the Potency entry in [6], in assay [7], in assay [8], in assay [9], in assay [10] and in [11] was “inactive” throughout. Also, the Potency result in [12], in assay [13] and in assay [14] was “inactive” each time.

Regarding `O=C(O)CC[N+](=O)[O-]`, the outcome in [5] is “inactive”. In addition, the Potency entry in [6] and in [7] was “inactive” throughout.

As for `O=C(N[C@H]1CN2CCC1CC2)c1ccc(Cl)cc1`, the outcome in assay [5], in assay [15], in assay [16] and in assay [17] was “inactive” in each case. Besides, the Potency entry in assay [6], in [7], in [8], in assay [10] and in [14] was “inactive” throughout.
